Experimental data as given in the supplement of paper PMC6555819.

Columns and labels:
Assay in all cases: PBM binding z-score (relative to random genomic background probes); higher = stronger binding; sequences stand for … in GC…GCGATTGACAGCGTAGAATGAAGG
[1] = tested on: RARb homodimer (NR concentration 270 nM)
Outline: (§1)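 Scanned fluorescence from custom Agilent 4×180K protein-binding microarrays was regression-normalized. Binding z-scores use random background probes as reference. Ligand-free nuclear receptor dimers were incubated on the arrays for 1 h and detected with antibodies against each partner (one per run).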

[2] = tested on: RARg:RXRa (NR concentration 270 nM, RXRa partner concentration 90 nM)
Outline: as §1

[3] = tested on: RARg homodimer (NR concentration 270 nM)
Outline: as §1

[4] = tested on: RXRa DBDmut IVT, anti-RXR (DBD mutation: RXRa K156A/R161A, NR concentration 90 nM)
Outline: as §1

[5] = tested on: RXRa homodimer (NR concentration 180 nM)
Outline: as §1

[6] = tested on: THRa:RXRa (NR concentration 90 nM, RXRa partner concentration 90 nM)
Outline: as §1

[7] = tested on: THRa homodimer (NR concentration 90 nM)
Outline: as §1

[8] = tested on: VDR:RXRa (NR concentration 270 nM, RXRa partner concentration 90 nM)
Outline: as §1

[9] = tested on: VDR homodimer (NR concentration 270 nM)
Outline: as §1

| Sequence | PBM binding z-score [1] | PBM binding z-score [2] | PBM binding z-score [3] | PBM binding z-score [4] | PBM binding z-score [5] | PBM binding z-score [6] | PBM binding z-score [7] | PBM binding z-score [8] | PBM binding z-score [9] |
| --- | --- | --- | --- | --- | --- | --- | --- | --- | --- |
| CTCGAAAGGTCGTGCTCAGGTGAGTTTACCAAAC | 2.8 | 5.22 | 4.34 | 2.46 | 5.17 | 3.84 | 1.18 | 3.98 | 3.54 |
| CCATACAGGTGAAAGGTAACTCAGTCTGGTACGC | 0.92 | 1.41 | 0.917 | 0.261 | 2.32 | 1.08 | 0.069 | 0.988 | -0.101 |
| CGTCGAAGTTCAAGGTAACGTAACAGAAAGCAGC | 1.95 | 2.79 | 3.25 | 3.69 | 2.21 | 2.07 | 0.792 | 2.09 | 1.74 |
| ATATGTAGGTTACATCTGGGTCATTCAGGCTATG | 3.02 | 3.33 | 2.31 | 0.961 | 2.38 | 3.17 | 1.31 | 3.04 | 1.8 |
| CCTGCTGGGCCAAGGTCATTGATCAGTCAAAGCA | 3.19 | 3.79 | 2.93 | 1.26 | 3.54 | 3.49 | 2.22 | 3.06 | 2.48 |
| ATACCAAGGGGATCGTGAGGTCGTTGATACTAAC | 1.03 | 0.522 | 0.278 | 0.533 | 0.933 | 2.89 | 1.66 | 1.88 | 2.27 |
| GATAAAGGGTCAAGGCCAGAGTACGCGTATTGAT | 4.87 | 6.46 | 6.91 | 2.52 | 6.59 | 3.38 | 0.263 | 4.56 | 2.36 |
| TCATATAGGTAAACAGGTGAAAGTGCGTAAGTTA | 1.09 | 0.642 | 0.552 | 1.66 | 1.17 | 0.829 | 0.583 | 1.29 | 0.623 |
| CCGACTGGGGCAAAGGATACCATACTCAGTACGA | 0.263 | 0.271 | 0.572 | -0.0232 | 0.075 | -0.155 | -0.322 | -0.368 | -0.406 |
| TCTATTAGTTGATTATGGCAACCGAAACAGCGGA | -0.245 | 0.408 | 0.199 | 1.38 | 0.509 | 0.165 | 0.396 | 1.08 | 0.715 |
| CGAACTAGGTCATTGACACGACAGTGAATAGTAA | 2.5 | 3.57 | 4.22 | 2.37 | 2.52 | 2.53 | 0.751 | 2.01 | 1.15 |
| GCATATAGGTAATACAAGGTGATAGTCCGATTGT | -0.0222 | 0.537 | 0.59 | 0.172 | 0.526 | 3.48 | 0.413 | -0.0322 | -0.123 |
| ACTATTAGTCGAGACGAGGGCAACCGATAGGTTG | 0.973 | 0.43 | 0.663 | 0.357 | 0.46 | 0.977 | 0.0699 | 0.293 | 0.358 |
| ATACCAAGGTGATCGTGAGGTCGTTTATACTAAC | 1.98 | 2.29 | 1.01 | 1.06 | 1.36 | 3.56 | 2.59 | 3.6 | 3.5 |
| ACTCGGAGGACTAAGGTCAGAGCTACGCCAGTGA | 3.15 | 2.89 | 2.54 | 0.168 | 2.34 | 3.35 | 2.6 | 1.65 | 0.805 |
| GCGACTGGGGCATCAGCAGGTTAACATAACTTAA | 1.03 | 1.09 | 0.785 | -0.118 | 0.5 | 1.04 | -0.291 | 0.126 | -0.312 |
| TCGAGTAGGTTAGTCGGGGCATACAGCCAACATA | 0.452 | 0.28 | 0.255 | 0.235 | 0.45 | 1.02 | -0.188 | 1.74 | -0.0779 |
| AGAATGACGTTATACGTAGATCAGGGAAGAAAGT | -0.508 | -0.123 | 0.109 | -0.541 | -0.108 | -0.592 | -1.02 | -0.532 | -0.467 |
